Measured values as given in PubChem BioAssay (EPA / NIEHS).
Records with an inconclusive call do not appear. Active and inactive are the calls of the source. Rule for the calls, unless noted: active = hit-call score of the fitted dose curve at least 0.9, where 1 is the maximum; inactive = score below 0.9.

Assay: TAMU_PeakParms_SingleDonor1434_QT: Texas A&M University (TAMU) 1.5-hr Human Induced Pluripotent Stem Cell (iPSC)-derived Cardiomyocytes Calcium (Ca+2) Flux Assay for Cardiotoxicity: QT (decay-rise ratio) (AID 2284235; active = hit-call score of the fitted dose curve at least 0.9, where 1 is the maximum)
Experimental: TAMU_PeakParms is a cell-based, multiplexed-readout assay that uses iPSC-derived cardiomyocytes with measurements taken at 1.5 hours after chemical dosing in a microplate: 384-well plate.TAMU_PeakParms_SingleDonor1434_QT is a phenotype derived from the decay.rise.ratio.avg parameter and uses an EC05 as its POD (5% increase in decay/rise ratio, compared to controls). Decay.Rise.Ratio.Average measures as the average ratio between the rise time and the decay time of the calcium flux, using Fluorescence intensity as a functional reporter from Calcium (Ca+2) flux assay technology. Before modeling, data is preprocessed to remove data points where there is a cessation of beating (where peak.freq.avg equals 0) and data points after they develop of a severe notch phenotype in order to avoid capturing non monotonic effects related to an advanced pathology.Data from the assay component TAMU_PeakParms_SingleDonor1434_QT was analyzed into 1 assay endpoints. This assay endpoint, TAMU_PeakParms_SingleDonor1434_QT_Prolongation, was analyzed in the positive analysis fitting direction relative to DMSO as the negative control and baseline of activity. Using a type of functional reporter, gain-of-signal activity can be used to understand changes in the cardiac function. To generalize the intended target to other relatable targets, this assay endpoint is annotated to the cardiomyocyte function intended target family, where the subfamily is QT interval.
Each test compound from the chemical master plates was transferred into new tissue culture-treated 384-well microplates using acoustic dispensing (Labcyte Echo 550, Beckman Coulter, Indianapolis, IN) in amounts that would result in 5x concentrations (1, 5, 50, 500 uM) in the working plate in a final volume of 50 uL. Chemicals were randomly divided into 16 separate 384-well plates for screening such that the outer-most wells were left empty (308 wells were used on each plate). Fifteen of the plates contained unique test chemicals (n = 65 chemicals, 4 concentrations, one replicate each), positive controls (n = 10 chemicals, one concentration, 3 replicates each), vehicle (0.5% DMSO, n = 12), and media-only (n = 6) wells. Plate 16 contained test chemicals (n = 54 chemicals, 4 concentrations, one replicate each), inter-plate replicates (n = 11 chemicals with replicates, 4 concentrations, one replicate each), and the same design of positive controls and vehicle- and media-only wells as other plates. These plates were stored at -80C until the day of the assay. On assay day, the 5x concentrated chemical working plate was prepared by adding 50 uL cardiomyocyte maintenance medium containing 2.5% v/v DMSO to each well of the microplates. […]

For `O=C(O)CC(O)(CC(=O)O)C(=O)O`, which outcome is on record?
The outcome was “inactive”.

With `Cc1occc(=O)c1O` as the compound, how does the outcome read?
The outcome was “inactive”.

With `CCc1nc(N)nc(N)c1-c1ccc(Cl)cc1` as the compound, how does the outcome read?
The outcome was “inactive”.

With `COC(=O)[C@H]1[C@H]2C[C@@H]3c4[nH]c5cc(OC)ccc5c4CCN3C[C@H]2C[C@@H](OC(=O)c2cc(OC)c(OC)c(OC)c2)[C@@H]1OC` as the compound, how does the outcome read?
The outcome was “inactive”.

Assay: CCTE_Mundy_HCI_hNP1_Casp3_7: CCTE's Caspase-Glo 3/7 Assay in human neuroprogenitor cells for Apoptosis, Mundy Lab (AID 2284240)
In short: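 Apoptosis is scored by activated caspase-3/7 luminescence in WA09-derived neural progenitor cells, measured 26.5 h after chemical dosing. Values represent gain of signal relative to DMSO vehicle.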

For `O=C1NC(=O)C(c2ccccc2)(c2ccccc2)N1`, which outcome is on record?
Its outcome is “inactive”.

With `CC(=O)CC(c1ccccc1)c1c(O)c2ccccc2oc1=O` (stereo unspecified) as the compound, how does the outcome read?
The outcome was “inactive”.

For `OCC(O)CO`, which outcome is on record?
Its outcome is “inactive”.

For `CN(C)CCCN1c2ccccc2Sc2ccc(Cl)cc21`, which AC50 is on record?
Its AC50 is 11.6 µM (active).

Assay: CCTE_Mundy_HCI_Cortical_Synap_Neur_Matur_NeuronCount: CCTE's Synaptogenesis and Neurite Maturation Assay in rat cortical cells for Neuron Count, Mundy Lab (AID 2284242; active = hit-call score of the fitted dose curve at least 0.9, where 1 is the maximum;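 for AC50: hits reduce neuron count versus DMSO baseline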)
Experimental: CCTE_Mundy_HCI_Cortical_Synap&Neurite_Matur is a multiplexed, cell-based-readout assay that uses rat primary cortical cells with measurements taken at 288.33 hours after chemical dosing in a microplate: 96-well plate.CCTE_Mundy_HCI_Cortical_Synap_Neur_Matur_NeuronCount is one of eight components of the CCTE_Mundy_HCI_Cortical_Synap&Neurite_Matur assay. It measures cell viability related to number of neurons using High Content Imaging of fluorescently labelled markers.[…] Using a type of morphology reporter, loss -of-signal activity can be used to understand developmental effects.
Cells are plated onto 96 well plates and allowed 2 hr for attachment to the substrate. At days in vitro (DIV) 5, Cytosine Arabinoside (AraC) is added to arrest glial cell growth. Chemicals are dosed and a media change is performed at DIV 7 of differentiation and is continued through DIV 12 when the experiment is terminated. Cells are fixed with […] and Hoechst Dye. Cells are stained using Millipore Mouse anti-MAP2MAB3418 (1:800) and Millipore Rabbit anti-Synaptophysinsc-1750 (1:250) primary antibodies and Alexa Fluor-488 goat anti-mouse and AlexaFluor-546 goat anti-rabbit secondary antibodies to label neuronal cell nuclei, synapses and neurites. A Cellomics ArrayScan VTi HCS Reader is used for automated image acquisition and analysis of neurite outgrowth.

For `O=C1NC(=O)C(c2ccccc2)(c2ccccc2)N1`, which outcome is on record?
Its outcome is “inactive”.

Which outcome does the source give for `CC(=O)CC(c1ccccc1)c1c(O)c2ccccc2oc1=O` (stereo unspecified) here?
The outcome was “inactive”.

With `CN(C)CCCN1c2ccccc2Sc2ccc(Cl)cc21` as the compound, how does the AC50 read?
Its AC50 is 13.7 µM (active).

Assay: IUF_NPC2c_oligodendrocyte_migration_120hr: Leibniz Research Institute for Environmental Medicine (IUF) 120-hour Neural Progenitor Cell Migration Assay for Oligodendrocyte Migration (NPC2c) (AID 2284297);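 note: O4-positive oligodendrocyte migration distance divided by radial glia migration distance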
In short: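 Primary hNPC spheres migrating on extracellular matrix, exposed five days to a 7-point dilution series with solvent control. Oligodendrocyte migration was scored by high-content imaging of O4 immunostaining and expressed relative to radial glia distance.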

For `O=C1NC(=O)C(c2ccccc2)(c2ccccc2)N1`, which outcome is on record?
Its outcome is “inactive”.

For `CC(=O)CC(c1ccccc1)c1c(O)c2ccccc2oc1=O` (stereo unspecified), which outcome is on record?
The outcome was “inactive”.

With `OCC(O)CO` as the compound, how does the outcome read?
Its outcome is “inactive”.

Which AC50 does the source give for `CN(C)CCCN1c2ccccc2Sc2ccc(Cl)cc21` here?
Its AC50 is 16.1 µM (active).

Assay: IUF_NPC2a_radial_glia_migration_120hr: Leibniz Research Institute for Environmental Medicine (IUF) 120-hour Neural Progenitor Cell Migration Assay for Radial Glia Migration (NPC2a) (AID 2284298)
In short: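 In this multiplexed test, fetal hNPC spheres migrate radially on poly-D-lysine/laminin in N2 medium (37C, 5% CO2, pH 7.2-7.6) under continuous compound exposure over five days. Migration is scored at 120 h from automated Hoechst nuclear imaging.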

Which outcome does the source give for `O=C1NC(=O)C(c2ccccc2)(c2ccccc2)N1` here?
Its outcome is “inactive”.

For `CC(=O)CC(c1ccccc1)c1c(O)c2ccccc2oc1=O` (stereo unspecified), which outcome is on record?
Its outcome is “inactive”.

With `OCC(O)CO` as the compound, how does the outcome read?
The outcome was “inactive”.

Which AC50 does the source give for `CN(C)CCCN1c2ccccc2Sc2ccc(Cl)cc21` here?
The AC50 was 14.2 µM (active).

Assay: IUF_NPC2a_radial_glia_migration_72hr: Leibniz Research Institute for Environmental Medicine (IUF) 72-hour Neural Progenitor Cell Migration Assay for Radial Glia Migration (NPC2a) (AID 2284299)
In short: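 Primary hNPC spheres, fetal brain GW 16-19, on PDL/laminin; DMEM/F12 3:1 + 1% N2. Compound dosed day 0, 7 conc. + SC, half-medium refresh day 3. 72 h brightfield, migration distance core-to-front (um), 4 directions averaged.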

With `O=C1NC(=O)C(c2ccccc2)(c2ccccc2)N1` as the compound, how does the outcome read?
Its outcome is “inactive”.

Which outcome does the source give for `CC(=O)CC(c1ccccc1)c1c(O)c2ccccc2oc1=O` (stereo unspecified) here?
Its outcome is “inactive”.

With `OCC(O)CO` as the compound, how does the outcome read?
The outcome was “inactive”.

For `CN(C)CCCN1c2ccccc2Sc2ccc(Cl)cc21`, which AC50 is on record?
The AC50 was 15.1 µM (active).

Assay: IUF_NPC2b_neuronal_migration_120hr: Leibniz Research Institute for Environmental Medicine (IUF) 120-hour Neural Progenitor Cell Migration Assay for Neuron Migration (NPC2b) (AID 2284300)
In short: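 Neurons identified by TUBB3 immunostaining and Hoechst nuclei; migration distance measured automatically on fixed wells at 120 h, normalized to glia migration. Exposure spanned five days of differentiation in N2 medium, seven test concentrations.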

With `O=C1NC(=O)C(c2ccccc2)(c2ccccc2)N1` as the compound, how does the outcome read?
Its outcome is “inactive”.

With `CC(=O)CC(c1ccccc1)c1c(O)c2ccccc2oc1=O` (stereo unspecified) as the compound, how does the outcome read?
Its outcome is “inactive”.

Which outcome does the source give for `OCC(O)CO` here?
Its outcome is “inactive”.

Which AC50 does the source give for `CN(C)CCCN1c2ccccc2Sc2ccc(Cl)cc21` here?
The AC50 was 15 µM (active).

Assay: IUF_NPC3_neuronal_differentiation_120hr: Leibniz Research Institute for Environmental Medicine (IUF) 120-hour Neuronal Differentiation Assay (NPC3) (AID 2284301)
Experimental: IUF_NPC2-5 is a cell-based, multiplexed assay that uses hNPC, a human primary neural progenitor cells, with measurements taken at 72 or 120 hours after chemical dosing in a 96-well plate. Human neural progenitor cells (hNPC) are generated from human fetal brain cortex at gestational week (GW) 16-19. In the neural progenitor cell migration and differentiation assay (NPC2-5), hNPCs grown as spheres are plated on an extracellular matrix and migrate and differentiate out of the sphere core. The processes radial glia migration, neuronal and oligodendrocyte migration as well as neuronal differentiation, neuronal morphology and oligodendrocyte differentiation are studied using automated phase contrast imaging and automated fluorescence imaging in combination with high content image analysis. In parallel, the cell viability is assessed using an alamar blue viability assay and the cytotoxicity using a lactate dehydrogenase dependent membrane integrity assay.IUF_NPC3_neuronal_differentiation_120hr is one of 12 assay components measured from the IUF_NPC2-5 assay. Neuronal differentiation is determined as the number of all TUBB3 positive cells in percent of the number of Hoechst-positive nuclei in the total neurosphere migration area (see IUF_NPC2a_ glia_migration_120hr) after 120 hr of migration/differentiation. Neurons are automatically identified using a convolutional neural network (CNN) that was trained using manually annotated images of differentiated neurons. Data from the IUF_NPC3_neuronal_differentiation_120hr component was analyzed at the endpoint IUF_NPC3_neuronal_differentiation_120hr in the positive analysis fitting direction relative to DMSO as the negative control and baseline of activity. Using a type of differentiation reporter, gain or loss-of-signal activity can be used to understand developmental effects.
Culture protocol: After the cell expansion period the cells are cultured for up to four weeks in which they are passaged every week as described in 3.6. Between one to three days after passaging spheres at a size of 0.3 mm are picked for the test method. […] Therefore, half of the test condition solution (e.g. solvent control or compound dilution) is replaced by freshly prepared test condition solution.Test Method: Migration distance and cytotoxicity is determined after 72 hours based on brightfield images of each well. […] On the ICC images, migration after 120 hours, neuronal and oligodendrocyte number, neuronal morphology and neuron/oligodendrocyte specific migration is assessed. immunocytochemical staining (ICC) generates an image for each sphere. The plates are scanned using an automated high content imaging device and all nuclei and their positions are determined automatically based on their intensity and size. […]

Which outcome does the source give for `O=C1NC(=O)C(c2ccccc2)(c2ccccc2)N1` here?
Its outcome is “inactive”.

With `CC(=O)CC(c1ccccc1)c1c(O)c2ccccc2oc1=O` (stereo unspecified) as the compound, how does the outcome read?
Its outcome is “inactive”.

Which outcome does the source give for `OCC(O)CO` here?
The outcome was “inactive”.

With `CN(C)CCCN1c2ccccc2Sc2ccc(Cl)cc21` as the compound, how does the AC50 read?
Its AC50 is 7.59 µM (active).
